PubChem BioAssay (NCI)
Compounds without any hit were thinned out: in the full panel of roughly 83,000, 20% have a hit.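 A percent growth of 40 corresponds to 60% growth inhibition; 0 means no net growth; -100 means all cells died. Active threshold: below 10.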 A number with no mark means an inactive call. Calls of active or inactive are those of the source.

Legend:
Test in all cases: NCI-60 one-dose screen, 48 h (100 = growth as untreated, 0 = no growth, -100 = all killed)
Settings in all cases: 10 µM unless noted
SK-MEL-2 melanoma = tested on: SK-MEL-2 melanoma
EKVX NSCLC = tested on: EKVX NSCLC
SN12C renal = tested on: SN12C renal
UO-31 renal = tested on: UO-31 renal
TK-10 renal = tested on: TK-10 renal
ACHN renal = tested on: ACHN renal
CAKI-1 renal = tested on: CAKI-1 renal
A498 renal = tested on: A498 renal
RPMI-8226 leukemia = tested on: RPMI-8226 leukemia
OVCAR-8 ovarian = tested on: OVCAR-8 ovarian
OVCAR-5 ovarian = tested on: OVCAR-5 ovarian
OVCAR-4 ovarian = tested on: OVCAR-4 ovarian
SK-OV-3 ovarian = tested on: SK-OV-3 ovarian
IGROV1 ovarian = tested on: IGROV1 ovarian
OVCAR-3 ovarian = tested on: OVCAR-3 ovarian
HS 578T breast = tested on: HS 578T breast
NCI/ADR-RES ovarian = tested on: NCI/ADR-RES ovarian
CCRF-CEM leukemia = tested on: CCRF-CEM leukemia
MOLT-4 leukemia = tested on: MOLT-4 leukemia
SR leukemia = tested on: SR leukemia

SMILES | growth (SK-MEL-2 melanoma) | growth (EKVX NSCLC) | growth (SN12C renal) | growth (UO-31 renal) | growth (TK-10 renal) | growth (ACHN renal) | growth (CAKI-1 renal) | growth (A498 renal) [%] | growth (RPMI-8226 leukemia) | growth (OVCAR-8 ovarian) | growth (OVCAR-5 ovarian) | growth (OVCAR-4 ovarian) | growth (SK-OV-3 ovarian) | growth (IGROV1 ovarian) | growth (OVCAR-3 ovarian) | growth (HS 578T breast) | growth (NCI/ADR-RES ovarian) | growth (CCRF-CEM leukemia) | growth (MOLT-4 leukemia) | growth (SR leukemia)
CC(c1ccccc1)C(C(=O)c1ccccc1)c1ccccc1 (stereo unspecified) | 85.1% | 98.5% | 88.5% | 119% | 66.2% | 48.9% | 89.2% | 93.3 | 107% | 63.7% | 101% | 96% | 101% | 99.5% | 110% | 91.2% | 80.3% | – | – | –
Cc1ccc(NC(=O)Cc2ccc(/C=C/C(=O)c3ncc[nH]3)cc2)cc1 | 109% | 82.4% | 13.5% | 39.5% | 78.4% | 73.1% | 61.1% | – | -11.4% (active) | 8.42% (active) | 64.2% | 58% | 84.4% | 57.6% | 15.3% | 42.9% | 38.3% | 4.85% (active) | 23.5% | 7.24% (active)
COc1cc2c(c(OC)c1OC)CCC(c1cccc(NC(=O)c3cccc(Br)c3)c1)O2 (stereo unspecified) | 103% | 84.6% | 87.6% | 79% | 91.8% | 94.2% | 91.5% | – | 78.2% | 93.6% | 98.5% | 83.5% | 84% | 85% | 97.3% | 84.1% | 91.8% | 88% | 74.3% | 84.2%
CC(Sc1nc2ccccc2c(=O)n1CCc1ccc(S(N)(=O)=O)cc1)C(=O)Nc1ccc(Cl)cc1 (stereo unspecified) | 80.9% | 70.3% | 86.2% | 53.8% | 80.1% | 86.3% | 75.6% | – | 65.9% | 72.8% | 85.7% | 93.2% | 125% | 86.3% | 99.1% | 86.5% | 77.3% | 63.7% | 68.3% | 77.4%
O=C(/C=C/c1ccc[nH]1)c1ccc(-n2ccc(C(F)(F)F)n2)c(F)c1 | 108% | 80.2% | 92.1% | 46.9% | 104% | 103% | 93% | – | -6.08% (active) | 95.6% | 90.9% | 99.2% | 121% | 93.4% | 99.8% | 98% | 93.1% | 59.7% | 84% | 80.3%
CC(C)(C)c1ccc(NS(=O)(=O)c2ccc3nc(NC(=O)c4cnccn4)[nH]c3c2)cc1 | 45.3% | 58.6% | 44.3% | 36.1% | 57.4% | 39.6% | 21.7% | – | 24.3% | 45.6% | 57% | 37% | 53.5% | 37.4% | -12.3% (active) | -1.91% (active) | 30.6% | 7.84% (active) | 27.7% | 4.26% (active)
C=C(C)[C@@H]1CC[C@]2(C(=O)N3CCN(C)CC3)CC[C@]3(C)[C@H](CC[C@@H]4[C@@]5(C)C/C(=C/c6ccncc6)C(=O)C(C)(C)[C@@H]5CC[C@]43C)[C@@H]12 | 64.6% | 77.3% | 47.1% | 48% | 89.4% | 60.9% | 71.1% | – | 20.7% | 49.1% | 88.8% | 53% | 88.8% | 74.8% | 53.3% | 61.8% | 57.9% | 24.7% | 3.16% (active) | 9.44% (active)
COc1ccc(C(=O)c2cc(C)c(OC)c(C)c2)c(OC)c1N(C(=O)CCl)C(=O)CCl | 27.8% | 51.7% | 31.3% | 39.3% | 52.5% | 18.2% | 42% | – | 17.7% | 10.3% | 29.2% | 44.9% | 2.36% (active) | 13.8% | -6.63% (active) | 23% | -37.1% (active) | 8.61% (active) | 13.2% | 21%
C=C(C)[C@@H]1CC[C@]2(CN)CC[C@]3(C)[C@H](CC[C@@H]4[C@@]5(C)CCCNC(C)(C)[C@@H]5CC[C@]43C)[C@@H]12 | 6.75% (active) | 6.81% (active) | -25.5% (active) | 5.31% (active) | -10.6% (active) | -91.8% (active) | -94.5% (active) | – | -43.8% (active) | -59.6% (active) | -23% (active) | -70.9% (active) | 86.1% | -81.9% (active) | -85.8% (active) | -42.3% (active) | -52% (active) | -27.4% (active) | -45.4% (active) | -38.7% (active)
COc1cc(/C=N/NC(=O)c2cnn3c2NC(c2ccccc2)C3)ccc1OCc1ccccc1 (stereo unspecified) | 6.28% (active) | 32.1% | 29.2% | 32.6% | -0.854% (active) | 10.7% | 0.476% (active) | – | 43.7% | 2.7% (active) | 33.2% | -21.9% (active) | 18.9% | 12.2% | -63.4% (active) | -1.22% (active) | 35% | 17.1% | 14.7% | 0.0936% (active)
COc1cc2nc(-c3ccc(C(F)(F)F)cc3)cc(OCCCN3CCOCC3)c2cc1OC | 47.4% | 61.6% | 41.3% | 33% | 96.6% | 34.3% | -13.1% (active) | – | 10.8% | 41.6% | 45.8% | 52.8% | 70.3% | 36.4% | 61.6% | 54.7% | 40.4% | 37.5% | 44.9% | 16.5%
O=Cc1cc2ccccc2nc1Oc1ccc(C(F)(F)F)cc1 | 101% | 82.4% | 70.5% | 35.1% | 98% | 87.7% | 63.4% | – | 33% | 91% | 99.2% | 98.6% | 81.5% | 68.3% | 96.7% | 89.7% | – | 6.98% (active) | 60.5% | 23.6%
CC(Sc1nc2sc3c(c2c(=O)n1-c1ccc(Cl)cc1)CCCC3)C(=O)Nc1nc(-c2ccc(Br)cc2)cs1 (stereo unspecified) | 101% | 90.1% | 96.8% | 81.5% | 99.5% | 106% | 94.4% | – | 102% | 103% | 93.9% | 109% | 96.6% | 96% | 114% | 112% | 95.6% | 105% | 94.1% | 97.6%
CCCCCCNC(=O)Nc1ccc2cc3ccc(NC(=O)NCCCCCC)cc3nc2c1 | 11.3% | 48.7% | -72.7% (active) | 94.2% | 97.8% | 96.7% | 71.4% | – | 0.729% (active) | -82.7% (active) | 9.67% (active) | 56.9% | 13.2% | 11.4% | -5.6% (active) | -53.7% (active) | 100% | 0.631% (active) | -45% (active) | -33% (active)
CNCCn1c(=O)c2cc(OC)c(OC)cc2c2ccc3cc4c(cc3c21)OCO4 | -76.1% (active) | -6.68% (active) | 2.31% (active) | -66.4% (active) | -68.9% (active) | -76% (active) | -84.9% (active) | – | -27.6% (active) | 10.2% | 4.57% (active) | -10.9% (active) | -0.269% (active) | 0.994% (active) | -6.33% (active) | 4.39% (active) | 4.99% (active) | -1.64% (active) | -10.3% (active) | -22.4% (active)
CC1(C)CC(O)CCCCCCOc2c(CN)cccc2NC(=O)c2nc(cnc2N)-c2ccc(cc2)S1(=O)=O (stereo unspecified) | 25.4% | 86.2% | 20.1% | 27.8% | 34.7% | 24.7% | 18.1% | – | -41.5% (active) | 23.5% | 68.4% | -22.1% (active) | 44.9% | 9.31% (active) | -5.21% (active) | 13.2% | 67.1% | -8.71% (active) | 2.43% (active) | -16.8% (active)
